This excerpt belongs to a sample that is enriched for hits.
Pf Dd2 growth: qHTS Primary assay for Inhibitors of Plasmodium falciparum Dd2 growth in vitro; P. falciparum Dd2 growth, SYBR Green, 72 h; hit rate 4.3% among 120,000; Potency, µM (highest dose often 28.9 µM), inactives show at the top dose activity, negative = inhibition, usual class: inhibitors; AID 1347417, 2020; active means well fitted inhibition curve with a large enough effect;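 further: plate controls were DMSO vehicle for no effect and reference drug for full effect; nearly all actives have a fitted effect of over 65% in size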
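Readout: SYBR Green fluorescence, 485 nm excitation, 535 nm emission, after ~16 h lysis at 37C. Before that, Dd2-infected red cells (2.5% hematocrit) grew 72 h with compound, 29 uM top final concentration.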
* marks the source's active call; other numbers are inactive results; i = inactive; [ ] = remark or other dose. Potency means the concentration at half of the fitted maximal effect.

SMILES	Pf Dd2 growth
O=C(Cc1c[nH]c2ncc(-c3ccccc3)cc12)Nc1cccnc1	-29.0%[44.1 µM]
O=C1NC2(CCN(C(=O)c3ccc4c(c3)OCO4)C2)Oc2ccccc21 (stereo not given)	-18.8%
COCC(=O)N1CCC2(CC1)Cc1ccccc1NC2=O	0.5%[44.1 µM]
O=C1Nc2ccccc2CC12CCN(Cc1cncs1)CC2	i
CC1CCC(NC(=O)CN2C(=O)NC3(CCC(C)CC3)C2=O)CC1 (stereo not given)	-8.0%
CC(C)c1ccc(NC(=O)CN2C(=O)C(c3ccccc3)=NC2(C)C)cc1	i
COCCNC(=O)c1ccc2c(c1)N(C)C(CC(=O)N(C)C(C)C)CO2 (stereo not given)	-6.3%
CCN(C(=O)c1ccc2c(c1)N(S(C)(=O)=O)CC2)c1ccccc1	-14.4%
O=C([C@H]1C[C@H](Oc2ccccc2)CN1C(=O)CC1CCCC1)N1CCOCC1	9.6%
COc1ccc(CCC(=O)N2CCC[C@H]2c2nc(-c3ccc(C)cc3)no2)cc1	2.8%
CC(C)CCN(C1CCOCC1)C1CCN(Cc2ccc[nH]2)CC1	3.16µM*
COc1ccc(-c2noc([C@@H]3CCCN3C(=O)COc3ccc(C)cc3)n2)cc1	i
COc1ccccc1CC(=O)N[C@@H]1CN(C2CCOCC2)C[C@H]1CN(C)C	23.3%
COc1ccc(Nc2ncc(C(=O)Nc3cccc(Cl)c3)c3ccccc23)cc1	i
CCCCCn1c(-c2cccc(C)c2)nc2ccccc21	-7.8%
COCC1CN(S(=O)(=O)c2cccnc2)CC12CCNCC2 (stereo not given)	21.1%
CC(C)C(=O)N1CCCC2(Cc3ccccc3CN2[S+](=O)([O-])c2ccccc2)C1 (stereo not given)	-19.1%
Cc1ccc(NC(=O)Cn2c(N3CCN(c4ccccc4)CC3)nc(C)cc2=O)c(C)c1	-8.3%
CCOC(=O)N1CCc2c(sc(NCc3cccc(F)c3)c2C(=O)Nc2ccc(OC)cc2OC)C1	3.98µM*
COc1ccc(Nc2cc3c(cn2)NCCN(Cc2ccccc2)C3)cn1	i
COc1ccccc1CCNC(=O)C1CC(=O)N(c2n[nH]c3cccc(F)c23)C1 (stereo not given)	-23.5%
COCCN1CCCN(C(=O)c2cc(C)cc(C)c2)c2ccccc21	i
CC1(CNC(=O)C2COc3ccccc3O2)CCOCC1 (stereo not given)	-0.8%
CC1=C[C@@H](CNC(=O)C2CC2)[C@H](C(C)C)C[C@H]1Cc1nnc(-c2ccccc2F)o1	15.8µM*
CC(=O)N1CCC(N2CCC([C@@H]3CNC[C@H]3CO)CC2)CC1	21.0%
SMILES	Pf Dd2 growth
O=C(CCc1ccccc1)N1CCC[C@H]1c1nc(-c2ccccc2Cl)no1	-5.6%
Cc1nc2cccnc2n1CC1CCCN(S(=O)(=O)Cc2ccccc2)C1 (stereo not given)	-20.4%
COC(=O)[C@@H]1Cc2ncn(Cc3ccc(OC)cc3)c2CN1C(=O)c1ccc(C#N)cc1	i
COc1ccc(C2C=C(c3ccccc3)Nc3nc(NS(=O)(=O)c4ccc(C)cc4)nn32)cc1 (stereo not given)	19.8%
O=C(c1ccco1)N1CCC(c2n[nH]c(=O)n2Cc2ccc(F)cc2)CC1	-19.4%
O=C(NCC1CCOCC1)Nc1ccccc1C(F)(F)F	38.6%
Cc1ccc(N2CC(c3noc(-c4ccccc4C)n3)CC2=O)cc1 (stereo not given)	11.4%
COc1ccc(CNC(=O)c2ccc3c(c2)N(Cc2ccccc2)CCS3)cc1	-5.6%
CNC(=O)[C@@H]1CN(C(=O)CCc2c[nH]c3ccccc23)C[C@H]1CO	-1.2%
O=C(O)C[C@@H]1CCN(C(=O)NC2CCCCC2)C[C@@H]1CCN1CCN(c2ccc(F)cc2)CC1	-13.8%
Cn1nc(C(=O)Nc2ccc(F)c(Cl)c2)c2c1-c1ccccc1S(=O)(=O)C2	8.91µM*
COc1cccc(-c2noc(CC3CCN(C(=O)c4ccc(C)cc4)CC3)n2)c1	i
CC1=C[C@@H](CNC(=O)CN(C)C)[C@H](C(C)C)C[C@H]1Cc1nc2ccc(Cl)cc2[nH]1	6.31µM*
COCCNC(=O)C[C@@H]1C[C@H]2O[C@H](CNCc3ccncc3F)[C@@H](O)[C@H]2O1	10.0%[44.1 µM]
COCc1cc(C[C@@H]2C[C@H](NC3CCC3)C2(C)C)no1	i
COc1ccc(C2(C(=O)N3CCCC(c4nc(-c5ccccc5)no4)CCNC(=O)CC3)CC2)cc1 (stereo not given)	7.94µM*
N#C/C(=C/c1cn(Cc2ccccc2Cl)c2ccccc12)C(=O)Nc1cccc(Cl)c1	i
CCCc1cnc2c(c1SCC(=O)Nc1cccc(C)c1C)c(=O)n(C)c(=O)n2C	0.7%
COCCn1c(C)cnc1CC1CCCN(S(=O)(=O)c2cccc(F)c2)C1 (stereo not given)	8.91µM*
C[S+](=O)([O-])N1CCCN(c2nc3ncccc3o2)CC1	-6.7%[44.1 µM]
Cc1ccc(-c2noc(-c3nc(-c4ccccn4)no3)n2)cc1	-21.8%
O=C(O)C[C@@H]1CCN(C(=O)Nc2ccc(OC(F)(F)F)cc2)C[C@@H]1CCN1CCOCC1	0.5%
O=C(Nc1ccccc1)O[C@@H]1CO[C@H]2[C@@H]1OC[C@@H]2n1nnnc1Sc1ccccc1	-36.9%[44.1 µM]
O=C(C[C@@H]1CCNC[C@@H]1Cc1cc(-c2ccc(F)cc2)on1)NCc1ccc(F)cc1	i
CN(CC1CCOCC1)C(=O)Cc1cccc(Cl)c1	4.7%
SMILES	Pf Dd2 growth
O=C(C1CC1)N1Cc2ccccc2NC(=O)C12CCNCC2	20.0%
O=C(NCCc1noc(C2CC2)n1)NC1CCCC1	-23.0%
O=C(c1ccsc1)N1CC2CC(C1)[C@H]1CCCC(=O)N1C2 (stereo not given in full)	-0.4%
O=C1NCCCCCCN(C(=O)c2ccoc2)[C@H]2C[C@H](c3nc(-c4cccnc4)no3)C[C@@H]12	i
CNC(=O)c1cc(-c2cccc(OC)c2OC)cc2c1OCCN2Cc1cccnc1	12.6µM*
Cc1ccc(N2CCN(S(=O)(=O)c3ccc4[nH]c5c(c4c3)CCCCC5)CC2)c(C)c1	-13.7%
COCC(=O)N1CCc2nc(N3CCc4ccccc4C3)[nH]c(=O)c2CC1	i[5.79 µM]
Cc1ccccc1-n1c(/C=C/c2c(C)[nH]c3ccccc23)nc2ccccc2c1=O	3.16µM*
COc1cc(CN2CCC(CO)(CN3CCCC3)CC2)ccc1F	7.94µM*
Cc1ccc(C(=O)N2CCC3(CC2)NC(=O)N(c2ccccc2)N3)s1	-19.5%
CC(C)CCNC(=O)C1c2ccccc2C(=O)N(Cc2ccccc2)C12CCCC2 (stereo not given)	-15.6%
Cn1cncc1-c1nnc([C@H]2CCN(Cc3ccc(Cl)cc3)C2)o1	i
O=[S+]([O-])(c1ccccc1)N1CC2(CCCN2Cc2cccnc2)Cc2ccccc21 (stereo not given)	11.2µM*
CC(=O)Nc1cccc(C(=O)NCCn2ccn3nc(-c4ccc(C)cc4C)cc3c2=O)c1	5.62µM*
Cc1nn(-c2ccc(C(C)(C)C)cc2)c(C)c1[C@@H]1C=C[C@@H](NC(=O)Nc2ccccc2)C1	-13.0%[44.1 µM]
COc1ccccc1-c1nn2c(=O)cc(CN3CCN(S(=O)(=O)c4ccc(C)cc4)CC3)nc2s1	9.1%
Cc1cccc(NC(=O)Cn2c(N3CCC(C)CC3)nc(C)cc2=O)c1	-16.2%
Cc1nc2c(c(-c3ccc(O)cc3)n1)CN(Cc1cccc3ccccc13)CCC2	12.6µM*
